Test in all cases: NCI-60 one-dose screen, 48 h (100 = growth as untreated, 0 = no growth, -100 = all killed)
Common to all, as to settings: 10 µM unless noted

Assay [1] concerns SK-MEL-2 melanoma.
Assay [2] concerns EKVX NSCLC.
Assay [3] has as its system SN12C renal.
In assay [4] the test system is UO-31 renal.
In assay [5] the test system is TK-10 renal.
For assay [6], the system named is ACHN renal.
The subject of assay [7] is CAKI-1 renal.
Assay [8] concerns A498 renal.
In assay [9] the test system is CCRF-CEM leukemia.
Assay [10] deals with MOLT-4 leukemia.
Assay [11] has as its system RPMI-8226 leukemia.
Assay [12] concerns OVCAR-8 ovarian.
Assay [13] relates to OVCAR-5 ovarian.
Assay [14] concerns OVCAR-4 ovarian.
In assay [15] the test system is SK-OV-3 ovarian.
For assay [16], the system named is IGROV1 ovarian.
Assay [17] deals with OVCAR-3 ovarian.
In assay [18] the test system is HS 578T breast.
The subject of assay [19] is NCI/ADR-RES ovarian.
Assay [20] deals with SR leukemia.

Molecules are shown by their SMILES. The panel holds about 83,000 compounds, 20% with a hit somewhere; the sample as a whole holds those more often.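 Growth was measured after 48 h exposure to one concentration of compound in 96-well plates. Values under 10 count as active.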 Values without a mark were called inactive. Calls of active or inactive are those of the source.

In the case of `CC1(C)N=C(N)N=C(N)N1c1cccc(CN)c1`, the growth in assay [1] is 99.8%; in assay [2], 83.9%; in [3], 91.3%; in assay [4] it was 66.8%; in assay [5], 101%; in assay [6], 100%. Also, the growth in assay [7] was 89.2%; in assay [8], 98%; in assay [9], 96.5%; in assay [10], 95.1%; in assay [11], 99.9%; in assay [12], 93.3%. Further, the growth in assay [13] is 89.2%; in assay [14], 93.8%; in assay [15] it was 101%; in assay [16], 88.8%; in assay [17], 94.9%; in assay [18], 95.6%. Besides, the growth in assay [19] is 96.4%.
As for `COc1ccc(OC)c(C(=O)Nc2cccc(-c3cc(=O)c4ccccc4o3)c2)c1`, the growth is 98.2% in assay [1]; 90.5% in [2]; 82.6% in assay [3]; 95.2% in assay [4]; 88% in [5]; 84.7% in [6]. The growth in assay [7] is 79.4%; in assay [8], 92.4%; in [9], 86.5%; in [10], 86.3%; in assay [20], 80%; in assay [12] it was 63.3%. For the same molecule, the growth is 95.4% in assay [13]; 73.3% in assay [14]; 52.6% in [15]; 104% in assay [16]; 110% in assay [17]; 68.3% in assay [18]. Further, in [19], the growth is 80.2%.
Take `COc1ccc(OC)c(/C=C2\COc3ccc(O)c(O)c3C2=O)c1`: the growth in assay [1] is 76.6%; in assay [2] it was 57.9%; in assay [3], -4.71% (active); in assay [4] it was -25.8% (active); in assay [5], 41.5%; in assay [6], 19.6%. Further, the growth in assay [7] was 31.2%; in [8], 107%; in [9] it was -0.701% (active); in [10] it was 4.32% (active); in assay [20], 7.03% (active); in [12], 24.7%. The growth in assay [13] is 31.9%; in [14] it was 27.4%; in assay [15] it was 45.2%; in assay [16], 5.82% (active); in assay [17] it was 1.23% (active); in assay [18], 22%. Besides, the growth in assay [19] is 14.1%.
In the case of `CC(C)n1nc(C#Cc2cccc(O)c2)c2c(N)ncnc21`, the growth was -76.9% (active) in [1]; -27.1% (active) in assay [2]; -44.3% (active) in [3]; -63.4% (active) in assay [4]; -87.4% (active) in assay [5]; -47.3% (active) in assay [6]. In addition, the growth in assay [7] was -66.8% (active); in [8], -84.9% (active); in [9], -21% (active); in [10], -36.1% (active); in [11], -46.9% (active); in assay [12], -36.4% (active). Also, the growth is -43% (active) in assay [13]; -15% (active) in [14]; -62.6% (active) in assay [15]; -68.8% (active) in assay [16]; -19.6% (active) in assay [17]; -28.8% (active) in assay [18]. The growth in [19] was -29.2% (active).
As to `Clc1ccc(/C=C/c2nc(Nc3ccc(Cl)cc3)c3ccccc3n2)cc1`, the growth in assay [1] was 106%; in assay [2] it was 90.5%; in assay [3], 103%; in [4], 70%; in assay [5], 121%; in assay [6], 105%. In addition, the growth in assay [7] is 90.1%; in [8] it was 94.9%; in assay [9], 102%; in [10], 98.2%; in [20] it was 104%; in assay [12] it was 102%. In addition, the growth is 106% in assay [13]; 112% in assay [14]; 96.6% in [15]; 78.2% in assay [16]; 106% in [17]; 103% in assay [18]. The growth in [19] is 103%.
For the molecule `O=C(/C=C/c1ccccc1)c1ccc2ccccc2c1`, the growth in [1] is 98.4%; in assay [2], 86.7%; in assay [3], 99.7%; in assay [4] it was 73.9%; in assay [5], 44.4%; in [6], 16.2%. Further, the growth in [7] is 83.9%; in assay [8], 93.5%; in assay [9] it was 23%; in assay [10] it was 74.5%; in assay [20], 48.1%; in [12], 100%. The growth is 106% in [13]; 97% in assay [14]; 103% in assay [15]; 76.2% in assay [16]; 145% in assay [18]; 101% in assay [19].
On to `CC[C@@H](C[C@H](CCO)c1ccccc1)c1cc2ccccc2o1`, for which the growth in [1] is 81.3%; in assay [2], 103%; in assay [3] it was 95.8%; in assay [4] it was 88.8%; in [5], 98.8%; in assay [6], 99.1%. Further, the growth in assay [7] was 77.4%; in assay [8], 104%; in [9], 90.7%; in assay [10] it was 79.9%; in [11], 90.8%; in assay [12], 91%. The growth in [13] is 96.7%; in assay [14], 85.3%; in [15], 93.9%; in [16], 97.8%; in [17], 95.7%; in assay [18], 93%. The growth in assay [19] was 93.1%.
With `CCN(CC)CCOc1ccc(/C(=C(\C)c2ccc(OC)c(F)c2)c2ccc(Cl)cc2)cc1`, the growth in assay [1] was 95.9%; in assay [2] it was 96.5%; in assay [3], 83.5%; in [4], 75.6%; in [5], 82.6%; in [6] it was 89.8%. In addition, the growth in assay [7] is 67.2%; in assay [8], 102%; in assay [9], 60.2%; in assay [10], 70.8%; in [20] it was 29.8%; in assay [12] it was 76.7%. For the same molecule, the growth was 72.9% in [13]; 73.1% in [14]; 91.1% in assay [15]; 72.2% in [16]; 89% in assay [17]; 70% in assay [18]. In addition, the growth in assay [19] was 82.3%.

The values are drawn from PubChem BioAssay (NCI).
